Compounds with a hit are over-represented: about 3.7% of the library has one in this group of screens.
IL-2 act = qHTS of IL-2 Activators | IL-2 activation reporter assay, cell-based qHTS; stimulated with anti-CD3/CD4/CD28 beads; in transgenic mouse T cells | activation, % (series mostly up to about 46 µM) | 360,000 compounds, 0.065% hits; in the data active means activation above about 50%; inconclusive means mostly about 30% to 49%; further: 0% is about no effect
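Quantitative HTS in unstimulated transgenic mouse T cells, with memory T cells as non-tolerant control and PMA/ionomycin as tolerance-bypass control. Compound pretreatment lasted 60 minutes before 18 h bead stimulation; EGFP/DsRed fluorescence read.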
Nrf2 inh = Nrf2 qHTS screen for inhibitors; Potency, µM (top dose mostly 46 µM), for the others: top-dose activity change, negative = inhibition, actives largely listed as inhibitors; A549 ARE-Fluc reporter, luciferase luminescence, 18-24 h; AID 504444, 2011; 360,000 compounds, 2.1% hits; further: potency means the concentration at half of the fitted maximal effect; on the % scale 0 is the no-effect control and ±100 the full control effect; nearly all actives have a fitted effect of over 60% in size
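Reporter: ARE-Fluc in A549. Exposure: 18-24 h, 37 °C, 5% CO2, 5% FBS OPTI-MEM. Readouts: fluorescent cytotoxicity (CellTiter-Fluor), then luminescent Nrf2 signal after BugLite.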
A549 viability = Nrf2 qHTS screen for inhibitors: counterscreen for cytotoxicity | Potency, µM (highest dose often 46 µM), inactives show at the top dose activity change, negative = cytotoxicity, usual class: inhibitors | 390,000 compounds, 0.16% hits | AID 504648, 2011 | A549 ARE-Fluc cells, CellTiter-Fluor viability, 18-24 h; further: potency means the concentration at half of the fitted maximal effect; on the % scale 0 is the no-effect control and ±100 the full control effect
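Cytotoxicity counterscreen: CellTiter-Fluor fluorescence was measured in A549 ARE_Fluc cells after 18-24 h of compound exposure in a concentration series. The subsequent BugLite luminescent read reports ARE-luciferase activity.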
Nrf2 activator = qHTS of Nrf2 Activators | AREc32 ARE-luciferase reporter (MCF7-derived line), luminescence, 24 h | Potency, µM (titrated, usually from 46.1 µM), inactives show top-dose activation, usual class: activators | 410,000 compounds, 0.31% hits; further: potency means the concentration at half of the fitted maximal effect; % of control where 0% means no effect; nearly all actives have a fitted effect of over 65% in size
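AREc32 cells carrying an ARE-driven firefly luciferase, 1000 cells/well in OPTI-MEM with 5% FBS, dosed after overnight attachment and incubated 24 hr at 37 deg C. Steady-Glo luminescence read after 30 min at RT.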
ClpP mod = qHTS Assay for Activators of ClpP; ATP-dependent Clp protease proteolytic subunit (Bacillus subtilis (strain 168)), P80244; purified B. subtilis ClpP, FRET peptide cleavage, 20 min; Potency, µM (series often up to 57.5 µM), for the others: top-dose activity change, negative = active; 340,000 compounds, 1.9% hits; AID 651965, 2013; active means well fitted falling curve with a large enough effect; inconclusive means small, poorly fitted or top-dose-only effect; inactive means no such curve, though single readings can be large or run the other way; further: potency means the concentration at half of the fitted maximal effect; the source files actives as falling curves though it sought activators and does not explain the sign; nearly all actives have a fitted effect of over 65% in size
Target sequence (P80244 whole entry, looked up): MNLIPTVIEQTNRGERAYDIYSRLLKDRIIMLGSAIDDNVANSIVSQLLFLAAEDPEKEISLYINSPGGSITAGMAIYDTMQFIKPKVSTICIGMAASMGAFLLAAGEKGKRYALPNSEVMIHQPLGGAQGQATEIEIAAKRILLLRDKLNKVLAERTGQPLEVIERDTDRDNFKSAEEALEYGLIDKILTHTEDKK
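ClpP 10 microg/mL final, pH 8 Tris/KCl buffer with BSA, glycerol, Tween-20; compound pinned in; FRET-FV substrate; RT 20 min; Ex320/Em430; ΔFRET vs ADEP 5.8 microM, DMSO, no enzyme.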
miR-21 act = qHTS Assay for Modulators of miRNAs and/orActivators of miR-21; Potency, µM (series often up to 38.3 µM), for the others: at the highest dose activity change, positive = activation, hits mostly activators; 340,000 tested, under 10 active; HeLa miR-21 FLuc reporter, luciferase, 48 h; AID 2288, 2010;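 further: % of control where 0% means no effect; miR-21 action dims this reporter so a rising signal means less miR-21 action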
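HeLa cells endogenously expressing miR-21, stably carrying CMV-driven firefly luciferase with a downstream miR-21 binding site, 2000 cells/well. Titrations up to approximately 40 uM, 48 hours; luciferase luminescence read.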
Starred values were filed as active, the others as inactive; ? = inconclusive; . = no result given; [ ] = dose if it differs, or a comment. Unless noted, the call rests on the fitted dose curve; in most records, active means well fitted curve in the direction sought with a large enough effect; inconclusive means small, poorly fitted or top-dose-only effect, or another doubt; inactive means no such curve, though single readings can be large; an effect the other way counts as inactive or inconclusive.

SMILES	IL-2 act	Nrf2 inh	A549 viability	Nrf2 activator	ClpP mod	miR-21 act
Cc1ccc(NC(=O)CN2C(=O)c3ccccc3Sc3ccc(C(=O)N4CCOCC4)cc32)cc1F	.	.	2%	0%	-1%	3%
N#CC1=C(N)Oc2c(ccc3ccccc23)C1c1ccsc1 (stereo not drawn)	0	?	?	8.9µM*	-1%	-12%
CCOc1ccc(N(C)S(=O)(=O)c2ccc(C)c(C(=O)NCc3ccccc3OC)c2)cc1	-1	23µM*	0%	0%	-2%	.
CC(=O)c1ccc(S(=O)(=O)Nc2ccc(-c3cn4c(C)csc4n3)cc2)cc1	.	.	3%	3%	0%	-11%
COc1ccc(NS(=O)(=O)c2ccc3c(c2)CCCN3C(=O)C2CCC2)cc1OC	.	.	-9%	0%	1%	29%
CCOC(=O)c1c(C)c(-c2ccccc2)n(CC(=O)Nc2ccc(OCC)cc2)c1C	.	6%	-11%	1%	1%	0%
Cc1noc(C)c1C(=O)Nc1nc(-c2cccs2)cs1	-1	?	11%	16µM*	-4%	.
COc1ccc(C)cc1NC(=O)C(=O)NCC(c1cccnc1)N1CCN(c2ccccc2F)CC1 (stereo not drawn)	.	-24%	-7%	3%	-1%	3%
COc1ccc(-c2csc(-n3ncc(C(=O)O)c3C(F)(F)F)n2)cc1	-1	?	7%	4%	-10%	-58%
Cc1ccc(C2CC(=O)NC(SCc3ccccc3)=C2C#N)cc1 (stereo not drawn)	0	10µM*	2%	2%	2%	1%
CCOc1ccccc1N(C)C(=O)NCc1noc2ccccc12	.	?	2%	3%	1%	-8%
OCCOCCNc1ncnc2c1cnn2-c1ccc(Cl)cc1	2	.	2%	0%	32µM*	-33%
CCOC(=O)c1cnc2ccc(OCC)cc2c1Nc1ccc(OCc2ccccc2Cl)cc1	.	21µM*	-16%	0%	-1%	14%
CCOc1ccc(NC(=O)CSc2ccc(-c3ccccn3)nn2)cc1	3	-7%	1%	0%	1%	-2%
COc1ccccc1NS(=O)(=O)c1cc(NC(=O)c2ccc(Cl)nc2)ccc1Cl	-1	23µM*	?	0%	-14%	?
Cc1cc(C)nc(NC(=O)c2cc(-c3ccc(C)s3)nc3ccccc23)c1	-3	-6%	8%	4%	16µM*	-2%
Cc1ccc(Cc2nc(-c3ccncc3)no2)cc1	11	?	2%	0%	2%	-24%
COc1ccc(C(=O)Nc2nnc(SCc3cc(=O)c4cccc(F)c4[nH]3)s2)cc1	.	.	4%	2%	-3%	-6%
CC(C)(C)c1ccc(C2Sc3ccccc3NC3=C2C(=O)c2ccccc23)cc1 (stereo not drawn)	.	18µM*	?	-1%	-1%	?
C[n+]1c(-c2ccccc2)cc2c(=Cc3ccc([N+](=O)[O-])cc3)c3ccccc3n21	-4	?	?	5%	-4%	.
COc1cc2cc(C(=O)O)n(C)c2c(OC)c1OC	1	8%	0%	0%	13µM*	4%
CC(C)(C)Nc1nc(C#N)nc(Nc2ccccc2)n1	.	16%	2%	.	.	.
CN(CCCNC(=O)Cn1ncc2c([nH]c3ccccc32)c1=O)Cc1ccccc1	.	3%	6%	3%	3%	2%
Oc1ccc2ccccc2c1/C=N/Nc1ccccc1	-4	2%	-2%	8%	-4%	-28%
O=C(Nc1ccc2oc(-c3cccnc3)nc2c1)c1ccc(-c2ccc(OC(F)(F)F)cc2)o1	.	-13%	1%	6%	-12%	-2%
CCn1c2c(c3cc(Br)ccc31)CCC/C2=N\O	-3	.	20%	3%	-4%	-18%
CCn1c(CNC(=O)c2ccc(OC)cc2)nnc1SCC(=O)Nc1cccc(C)c1C	.	20%	-15%	-1%	-8%	-8%

Screens deposited in PubChem by National Center for Advancing Translational Sciences (NCATS).
